Measured values as given in ChEMBL document CHEMBL3433997, “St. Jude Leishmania screening dataset” (2016).

biological target: Glucose transporter (Leishmania mexicana) (UniProt O61059); test: ST_JUDE_LEISH: Cytotoxicity at 2uM final concentration against transgenic Leishmania Mexicana promastigotes LmGT2 that are glucose transport deficient and complemented with the L. Mexicana glucose transporter 2. Activity is measured by DNA content using SYBR green in vitro; format: functional

| Structure (SMILES) | inhibition |
| --- | --- |
| COc1ccc(-n2nc(C)c3c2NC(=O)CC3c2ccccc2OCc2ccc(F)cc2)cc1 (stereo not given) | 5.62% |
| CCCC(CNCc1cccc(OC(F)(F)C(F)F)c1)CNc1cc(=O)c2ccccc2[nH]1 (stereo not given) | -4.05% |
| Cc1nc(N)nc(N)c1-c1ccc(Br)c([N+](=O)[O-])c1 | 2.4% |
| O=C(/C=C/c1ccc(Cl)c(Cl)c1)NCC1CCN(Cc2ccc(O)cc2)CC1 | 46.2% |
| O=C(NC1CCN(Cc2ccc3c(c2)OCCO3)CC1)c1ccc(-c2cccc(C(F)(F)F)c2)s1 | 2.57% |
| CC(C)(C)C1CC(=O)CC2C(=O)N(c3ccc(Br)cc3)C(=O)C21 (stereo not given) | -1.64% |
| C[C@@H](CC1CCCCC1)OC(=O)N[C@H]1CCN(C#N)C1 | 7.29% |
| Cc1nc(Nc2ccncc2)cc(-c2ccncc2)n1 | 2.92% |
| CCCc1cc(Cc2cnc(N)nc2N)cc(CC)c1OC | 2.29% |
| CC(C)C[C@H](NC(=O)[C@H](Cc1ccccc1)NC(=O)CCN1C(=O)COc2ccc(C(=O)O)cc21)C(=O)NC(CC1CCCCC1)C(O)CC(=O)NCCCn1ccnc1 (stereo not given in full) | 9.78% |
| OCCn1c(CNCCCNc2nc3ccccc3[nH]2)cc2c(Cl)cc(Cl)cc21 | 80.5% |
| CCCc1cc(=O)[nH]c(-n2nc(C)cc2NC(=O)c2cc3ccccc3o2)n1 | 4.77% |
| CCCN(CCC)C(=O)c1cc(C(=O)N[C@@H](Cc2ccccc2)[C@H](O)CNC2CC2)cc(N2CCCCS2(=O)=O)c1 | 1.62% |
| O=C1Nc2ccc3ncccc3c2/C1=C/Nc1ccc(N2CCN(CCO)CC2)cc1 | 2.47% |
| O=C1C(=Cc2cc(Cc3ccccc3)ccc2O)SC(=S)N1Cc1ccccc1 | 8.43% |
| CC(=O)Nc1ccc(CNC2Cc3ccc(-c4ccc(Cl)c(Cl)c4)cc3C2)cc1 (stereo not given) | -0.25% |
| CN1CCc2cc(NS(=O)(=O)c3ccc(-c4ccc(Cl)s4)cc3)c(N3CCCCC3)cc2CC1 | -2.07% |
| Cc1ccc(NC(=O)c2cc(Br)cc(N3CCCN(C)CC3)c2)cc1F | -1.29% |
| CC(CCc1ccccc1)NCC(O)c1ccc2c(c1)S(=O)(=O)c1ccccc1N2 (stereo not given) | 2.14% |
| O=C(Nc1ccc(-c2cccc(-c3nc4ccccc4[nH]3)c2)cc1)c1cnn2cccnc12 | -0.16% |

| Structure (SMILES) | inhibition |
| --- | --- |
| COc1ccc(-c2ccc(NC(=O)c3ccc(Cl)cc3)cc2)cc1CN(C)CCO | -0.68% |
| CCCC1(NC[C@@H](O)[C@H](Cc2ccccc2)NC(=O)c2cc(NCC)cc(N3CCCCS3(=O)=O)c2)CC1 | -0.73% |
| CN(c1ccccc1C(=O)Nc1ccccc1Oc1ccccc1)S(=O)(=O)c1ccccc1 | 5.08% |
| Fc1cccc(COc2ccc(Nc3ncnc4sc(C#CC5CCCCN5)cc34)cc2Cl)c1 (stereo not given) | -0.16% |
| CN(C)CCn1c(N)c(-c2nc3ccccc3s2)c2nc(C#N)c(C#N)nc21 | 3.11% |
| Cc1ccccc1C1CCN(C2CCC(NC(=O)/C=C/c3cc(F)cc(F)c3)CC2)CC1 (stereo not given) | -1.77% |
| OCC1CCN(Cc2cccc(-c3ccc(-c4nc5cc(C(F)(F)F)ccc5[nH]4)s3)c2)CC1 | 3.14% |
| CNCCNCc1ccc(-c2cccc(-c3nc4cc(F)ccc4[nH]3)c2)cc1 | 3.03% |
| CCOc1ccc(OCCCON2C(=N)N=C(N)NC2(C)C)cc1 | 0.05% |
| Nc1c2c(nc3ccc(Oc4ccc(Br)cc4Br)cc13)CCCC2 | 57.4% |
| CCOc1ccc(-c2nonc2NC(=O)c2ccc(F)cc2)cc1OCC | 1.5% |
| O=C(C=Cc1cn(-c2ccccc2)nc1-c1cccs1)N1CCN(c2ccncc2)CC1 | -3.76% |
| CC(C)(C)c1nn(-c2ccccc2)c2[nH]c(=O)c(CNCc3ccc4c(c3)OCO4)cc12 | 3.39% |
| O=C(O)C[C@H](NC(=O)c1cc(-c2ccc3c(c2)OCO3)no1)C(=O)O.O=C(O)C[C@H](NC(=O)c1conc1-c1ccc2c(c1)OCO2)C(=O)O | -2.23% |
| CC(C)N1CCN(c2ccc(OCCCCN3CCN(c4cccc(Cl)c4Cl)CC3)c(C(F)(F)F)c2)CC1 | 0.98% |
| CCOc1ccc(C(Cc2ccccc2)NC(=O)c2cccnc2)cc1OCC (stereo not given) | -0.89% |
| CCN1CCC(NCc2ccc(-c3ccc(Cl)s3)cc2)CC1 | -1.7% |
| CS(=O)(=O)NCCCNCc1ccc(-c2cccc(-c3nc4cc(F)ccc4[nH]3)c2)cc1 | -0.29% |
| CCCN(CCC)C(=O)c1cc(C(=O)N[C@@H](Cc2ccccc2)[C@H](O)CNC(C)(C)c2cccc(C(F)(F)F)c2)cc(N2CCCCS2(=O)=O)c1 | -1.54% |
| CCCCCCCc1ccc(-c2c(C)[nH]c(C)c(Cl)c2=O)cn1 | 0.07% |
